Compounds with a hit are over-represented: about 21% of the library has one in this group of screens.
DT40 TDP1 CPT: growth inhibition of DT40 Tdp1-/-;hTDP1 cells with camptothecin (screen for TDP1 inhibitors); chicken DT40 Tdp1-/-;hTDP1 cells + 20 nM CPT, ATP luminescence, 48 h; Potency, µM (series often up to 46.2 µM), most hits filed as inhibitors; hit rate 12% among 420,000; note: nearly all actives have a fitted effect of over 55% in size
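Chicken DT40 Tdp1-/- cells complemented with human TDP1, 400 cells/well, exposed to compounds plus 20 nM camptothecin for at least 48 h at 37 C; viability read as ATP content by CellTiter-Glo luminescence.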
TDP1 cell noCPT: qHTS for Inhibitors of human tyrosyl-DNA phosphodiesterase 1 (TDP1): qHTS in cells in absence of CPT; DT40 Tdp1-/- hTDP1 cells, no CPT, ATP luminescence, 48 h; Potency, µM (series often up to 46.2 µM), usual class: inhibitors; hit rate 15% among 420,000; note: nearly all actives have a fitted effect of over 55% in size
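DT40 Tdp1-/-;hTDP1 cells, no CPT (DMSO vehicle only), 400 cells/well; compounds pin-transferred; ≥48 hr, 37 °C; CellTiter-Glo 30 min RT dark, luminescence read.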
VP16 counter: counter-screen for ROR gamma inhibitors: Gal4-VP16 reporter. Drosophila S2 Gal4-VP16 UAS-luciferase, luminescence, 20 h. Potency, µM (top dose mostly 53.6 µM), hits mostly inhibitors. hit rate 3.5% among 310,000;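 note: Gal4-VP16 expression switched on by copper sulfate through the metallothionein promoter; nearly all actives have a fitted effect of over 50% in size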
RORgamma inh: blocks mouse ROR gamma transcriptional activity; P51450; Drosophila S2 Gal4-RORgamma UAS-luciferase reporter, 20 h; Potency, µM (series often up to 53.6 µM), hits mostly inhibitors; hit rate 5.4% among 310,000; AID 2551; note: nearly all actives have a fitted effect of over 60% in size
Target sequence (P51450 whole entry, looked up, the tested form may be a part): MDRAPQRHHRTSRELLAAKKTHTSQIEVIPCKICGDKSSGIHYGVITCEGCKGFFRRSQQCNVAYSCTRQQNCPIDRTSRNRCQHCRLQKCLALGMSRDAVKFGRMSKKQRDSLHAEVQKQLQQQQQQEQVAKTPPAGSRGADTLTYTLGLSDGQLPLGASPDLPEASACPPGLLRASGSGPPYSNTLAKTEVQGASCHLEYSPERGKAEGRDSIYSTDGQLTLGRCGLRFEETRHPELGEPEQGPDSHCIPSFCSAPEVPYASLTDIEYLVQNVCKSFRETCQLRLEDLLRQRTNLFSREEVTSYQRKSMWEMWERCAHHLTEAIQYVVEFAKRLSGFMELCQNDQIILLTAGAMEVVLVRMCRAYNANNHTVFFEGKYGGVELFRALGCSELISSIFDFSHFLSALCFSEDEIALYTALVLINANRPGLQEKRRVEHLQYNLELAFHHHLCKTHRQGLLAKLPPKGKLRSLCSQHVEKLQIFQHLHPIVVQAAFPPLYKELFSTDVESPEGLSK
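Read-out: Photinus luciferase luminescence; inhibitors lower reporter signal. Insect Schneider cells with Gal4-ROR gamma fusion under metallothionein promoter, UAS reporter; 700 uM final copper sulfate induction, 20 hr, ambient temperature.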
IL1B secr inh: blocks inflammasome-driven IL-1 beta release; THP-1 LPS/ATP IL-1B secretion, AlphaLISA, 16 h; stronger effect = lower value; activity change, % at 57.5 µM; hit rate 4.7% among 360,000; AID 743279; in the data active = activity change below about -50%; inconclusive = mostly about -30% to -49%
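THP-1 cells pretreated 1 hr with compounds (up to 57.5 uM final), then stimulated with LPS (250 ng/mL final) plus ATP (1.25 mM final); secreted IL-1B measured by AlphaLISA after 16 hr, decreased signal indicating inhibition.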
ELG1 DNA repair: inhibitors of ELG1-dependent DNA repair in HEK293T cells; AID 504467; hit rate 2.3% among 330,000; Potency, µM (doses to about 46.1 µM), usual class: inhibitors; HEK293T ELG1-luciferase reporter, luminescence, 16 h; DNA damage induced by 5-fluorouridine; note: nearly all actives have a fitted effect of over 55% in size
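Quantitative HTS, concentration-response format. 2,000 cells/well co-treated with 5-fluorouridine and compound, 16 hr in 5% CO2 at 37 °C; ONE-Glo luminescence read after 30 min.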
A number is an active result; i = inactive; ? = inconclusive; nt = no result shown; [ ] = dose if it differs, or a comment. Unless noted, calls come from the whole dose curve; as a rule, active = well fitted curve in the direction sought with a large enough effect; inconclusive = small, poorly fitted or top-dose-only effect, or another doubt; inactive = no such curve, though single readings can be large; an effect the other way counts as inactive or inconclusive.

SMILES | DT40 TDP1 CPT | TDP1 cell noCPT | VP16 counter | RORgamma inh | IL1B secr inh | ELG1 DNA repair
Cc1ccc(Cn2c(=O)n(Cc3ccccc3Cl)c(=O)c3ccccc32)cc1 | i | i | nt | nt | nt | nt
Cc1nc2c(sc(=S)n2Cc2ccco2)c(=O)n1CC(=O)Nc1ccccc1Cl | ? | i | i | i | i | i
Cc1cc(C)n(CCc2nc3c4ccccc4nc(SCc4ccc(Cl)cc4)n3n2)n1 | i | i | nt | nt | nt | nt
O=C(NC1CC1)c1ccc(CS(=O)c2ccccc2)o1 (stereo unspecified) | i | i | i | i | i | i
Cc1occc1C(=O)N/N=C/C=C/c1ccccc1[N+](=O)[O-] | i | i | ? | 11.2µM | -62.0 | i
COc1cc2c(cc1OC)C1O[C@](CCCCN3C(=O)c4ccccc4C3=O)(C2)OC2=C1C(=O)CCC2 | nt | nt | i[10 µM] | i[10 µM] | nt | nt
CCCCNC(=S)N/N=C/c1ccccc1F | ? | 15µM | 3.2µM | 2.5µM | i | i
CN(C)CCN(C(=O)c1ccc(Br)s1)c1nc2cc3c(cc2s1)OCCO3 | i | i | i | i | i | ?
O=c1cc(-c2cccc(F)c2)[nH]c2cc(Cl)ccc12 | nt | nt | i | i | nt | nt
Cc1ccn(CCC(=O)N2CCc3ccccc32)n1 | i | i | i | i | i | ?
O=C(CN1CCN(C/C=C/c2ccccc2)CC1)Nc1cc([N+](=O)[O-])ccc1Cl | ? | 25.9µM | ? | i | i | ?
COc1ccccc1Nc1ncnc2nc[nH]c12 | i | i | i | i | i | ?
CN(C)c1cccc2c(C=C(C#N)C#N)ccc(N(C)C)c12 | ? | ? | i | i | -95 | i
Cc1ccc2nc(C(C)(C)C)c(Cc3ccsc3)n2c1 | ? | 18.4µM | nt | nt | i | nt
CCCNC1=C(N(C(C)=O)c2cccc(F)c2)C(=O)c2ccccc2C1=O | 2.6µM | 2.1µM | ? | ? | -84 | 4.6µM
CC(C)C(NC(=O)c1ccccc1)C(=O)OCc1cc([N+](=O)[O-])cc2c1OCOC2 (stereo unspecified) | 15µM | 12µM | i | ? | i | i
CCCCN1C(=O)/C(=C/C=C2\SCCN2C)SC1=S | ? | i | i | ? | -50 | ?
CCOC(=O)C1CCN(S(=O)(=O)c2ccc(N3CCCCS3(=O)=O)cc2)CC1 | i | i | nt | nt | nt | nt
Cn1c(=O)c2c(ncn2CC(=O)NC[C@H]2O[C@@H](n3cnc4c(N)ncnc43)[C@H](O)[C@@H]2O)n(C)c1=O | i | i | nt | nt | i | i
c1cncc(OC2CCN(Cc3ccc4c(c3)CN(Cc3nc5ccccc5s3)CCO4)CC2)c1 | i[9.04 µM] | i | nt | nt | nt | nt
Cc1cc(C)c2c(=O)c3c(oc2c1)C(=O)N(CCO)C3c1cccc(O)c1 (stereo unspecified) | i | i | ? | i | -58 | i
COc1ccc(N2CC(NC(=O)c3ccc4c(c3)OCO4)CC2=O)cc1 (stereo unspecified) | i | i | nt | nt | nt | nt
O=C(OCCO)c1c(-c2ccccc2)oc2c1C(OCCO)CCC2 (stereo unspecified) | i | i | nt | nt | i | nt
CCOc1cc(C2C3=C(CC(C)(C)CC3=O)N(C)C3=C2C(=O)CC(C)(C)C3)ccc1O | i | i | i | i | i | i
COc1ccc(C2c3cc4c(cc3OC(N3CCOCC3)C2C)OCO4)c(OC)c1 (stereo unspecified) | 5.2µM | 4.1µM | nt | nt | i | nt
Cc1ccc(-n2nnc(-c3nsc(NC(=O)c4cccc(Cl)c4)n3)c2C)cc1C | 5.8µM | 3.7µM | nt | nt | nt | nt

Compound activity as filed in PubChem BioAssay.
